Test [1] concerns the target T1, Hexokinase-4 (Homo sapiens) + Glucokinase regulatory protein (Homo sapiens) (UniProt P35557+Q14397). The test can be described thus: qHTS assay for inhibitors of recombinant human GCK-GKRP interaction: Diaphorase-coupled assay (AID 743205). The essentials:
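A kinetic fluorescence read (Ex 525/Em 590 nm, every minute for 30 minutes) tracked resorufin from a G6PDH-diaphorase coupled GCK reaction. It contained 10 nM GST-GCK, 10 nM FLAG-GKRP, 5 mM glucose, 0.4 mM ATP in Hepes pH 7.6. Normalized to with/without-enzyme DMSO controls.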
On the technique in general: In qHTS, concentration-response curves come from the screen itself.

In test [2] the target is T1, Hexokinase-4 (Homo sapiens) + Glucokinase regulatory protein (Homo sapiens). The test can be described thus: qHTS assay for inhibitors of recombinant human GCK-GKRP interaction: ADP-Glo assay (AID 743206).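 Also: plate controls were DMSO plus enzyme for no effect and no enzyme for full effect.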 The essentials: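 GST-GCK and FLAG-GKRP (15 nM each in the dispensed mix, with 2 uM S6P) react with 0.4 mM ATP and 5 mM glucose (final) in Hepes pH 7.6 for 60 min at room temperature. ADP is measured by ADP-Glo luminescence.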

For test [3] the target is unchanged. The experiment in a line: qHTS assay for inhibitors of recombinant human GCK-GKRP interaction: HTRF assay (AID 743207).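 Also: 0% = DMSO with GCK present and -100% = DMSO wells lacking GCK.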 The essentials:
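After 60 min equilibration at room temperature with anti-FLAG XL665 and anti-GST antibodies, FRET ratio (665/615 nm, excitation 320 nm) was read. Proteins: GST-GCK and FLAG-GKRP, each 5 nM, plus 2 uM S6P, pH 7.1 buffer; GCK-free wells define minimum signal.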

A short description of test [4]: qHTS assay for measurement of the activity of small molecule inhibitors on Zika virus induced Caspase-3 activity in human iPSC derived neural progenitor cells (hNPCs) (AID 1224857). Also: % of control where 0% means no effect; nearly all actives have a fitted effect of over 65% in size. The essentials: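 In medium with heparin 2 ug/ml and cyclopamine 2 uM, hNPCs (350 cells/well) received compound for one hour and then Zika virus at 2 FFU/cell; caspase activity was measured by Caspase-Glo 3/7 luminescence 6 h post-infection.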

Test [5] is described as follows: qHTS assay for measurement of the activity of small molecule inhibitors on Zika virus induced Caspase-3 activity in human astrocytoma cells (AID 1224859).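 Also: plate controls were ZIKV-infected untreated cells for no effect and uninfected cells for full effect.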 The essentials: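 A cell-based luminescent caspase-3/7 assay used SNB-19 cells infected with ZIKV (2 FFU/cell) for 6 h following 1 h compound pretreatment.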
Test [6] is described as follows: Natriuretic polypeptide receptor (hNpr1) antagonism - Pilot counterscreen GloSensor control cell line (AID 1347045; calls by dose curve; also: potency is read from the fitted curve at half-maximal effect). The method in brief:
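HEK293 cGMP GloSensor cells preloaded 2 h with 2% GloSensor reagent, then compound 30 min before baseline luminescence read. Stimulated with 50 uM sodium nitroprusside, 20 min at room temperature, then read again; counterscreen for Npr1 antagonism.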
On the technique in general: A counterscreen serves to expose hits that act by an unwanted route or on another target.

In test [7] the target is Atrial natriuretic peptide receptor 2 (Homo sapiens) (UniProt P20594). The test can be described thus: Natriuretic polypeptide receptor (hNpr2) antagonism - Pilot subtype selectivity assay (AID 1347050; calls by dose curve; also: % is scaled to controls: 0 for no effect and ±100 for the full control effect). The essentials: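 Pilot selectivity screen against hNpr2: HEK293 cGMP-sensor cells are treated with LOPAC1280 compounds, then with hNppC peptide at 1 nM final. The cGMP-driven luminescence change over 20 min at room temperature is the read-out.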
Chain of Atrial natriuretic peptide receptor 2 (Homo sapiens) (P20594 whole entry, looked up): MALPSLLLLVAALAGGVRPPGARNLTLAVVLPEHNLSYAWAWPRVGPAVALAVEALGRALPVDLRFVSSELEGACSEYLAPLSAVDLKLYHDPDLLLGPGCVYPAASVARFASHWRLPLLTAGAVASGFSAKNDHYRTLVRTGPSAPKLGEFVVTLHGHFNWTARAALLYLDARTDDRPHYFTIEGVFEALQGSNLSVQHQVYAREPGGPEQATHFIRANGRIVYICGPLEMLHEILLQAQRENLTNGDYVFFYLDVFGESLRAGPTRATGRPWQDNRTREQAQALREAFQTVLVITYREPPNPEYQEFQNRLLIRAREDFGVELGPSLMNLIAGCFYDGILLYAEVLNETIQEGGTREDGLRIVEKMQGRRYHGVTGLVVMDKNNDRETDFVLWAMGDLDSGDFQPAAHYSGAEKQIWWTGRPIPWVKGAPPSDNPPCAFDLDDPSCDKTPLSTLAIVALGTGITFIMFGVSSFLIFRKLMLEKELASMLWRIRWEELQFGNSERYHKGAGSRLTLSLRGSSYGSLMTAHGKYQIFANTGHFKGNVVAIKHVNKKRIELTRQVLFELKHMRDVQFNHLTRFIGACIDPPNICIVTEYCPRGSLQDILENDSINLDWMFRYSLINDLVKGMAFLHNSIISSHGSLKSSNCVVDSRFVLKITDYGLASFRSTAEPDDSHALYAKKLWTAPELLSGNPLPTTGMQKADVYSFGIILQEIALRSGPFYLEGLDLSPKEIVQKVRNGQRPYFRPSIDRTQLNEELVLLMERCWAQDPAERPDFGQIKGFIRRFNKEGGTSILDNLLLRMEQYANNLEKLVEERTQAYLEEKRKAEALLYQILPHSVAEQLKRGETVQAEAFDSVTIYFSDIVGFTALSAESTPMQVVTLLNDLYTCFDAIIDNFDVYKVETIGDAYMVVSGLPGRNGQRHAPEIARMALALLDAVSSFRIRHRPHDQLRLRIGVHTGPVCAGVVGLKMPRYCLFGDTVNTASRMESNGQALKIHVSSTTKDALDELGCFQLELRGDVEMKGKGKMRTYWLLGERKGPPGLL

Test [8] can be described thus: qHTS Assay for Identifying Gametocytocidal Compounds (AID 743244).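 Also: % is scaled to controls: 0 for no effect and ±100 for the full control effect; actives lower the fluorescent signal which means gametocytes are killed.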 The following applies: P. falciparum 3D7 stage III-V gametocytes, alamarBlue, 72 h; max response: hits give low values. The method in brief: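 In this qHTS viability screen, late-stage 3D7 gametocytes are incubated with compound for 72 h, then with alamarBlue for 24 h; reduced resorufin fluorescence marks killing.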

For test [9], the target named is Atrial natriuretic peptide receptor 1 (Homo sapiens) (UniProt P16066). The test can be described thus: Natriuretic polypeptide receptor (hNpr1) antagonism - Pilot screen (AID 1347049; calls by dose curve;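 also: agonist-evoked cGMP luminescence read 20 min after hNppA addition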; also: potency is read from the fitted curve at half-maximal effect). The method in brief:
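Readout is cGMP-driven firefly luciferase luminescence in HEK293 cells carrying hNpr1 and a PDE5-domain GloSensor, read before and 20 min after 0.1 nM hNppA stimulation. Cells had 2% substrate reagent for 2 h and test compound for 30 min.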

Structures are written as SMILES. Values without a mark were called inactive. Records with an inconclusive call do not appear. The source made the active and inactive calls. Unless noted, calls follow the shape of the dose curve; as a rule, active = well fitted curve in the direction sought with a large enough effect; inconclusive = small, poorly fitted or top-dose-only effect, or another doubt; inactive = no such curve, though single readings can be large; an effect the other way counts as inactive or inconclusive.

Chain of Atrial natriuretic peptide receptor 1 (Homo sapiens) (P16066 whole entry, looked up): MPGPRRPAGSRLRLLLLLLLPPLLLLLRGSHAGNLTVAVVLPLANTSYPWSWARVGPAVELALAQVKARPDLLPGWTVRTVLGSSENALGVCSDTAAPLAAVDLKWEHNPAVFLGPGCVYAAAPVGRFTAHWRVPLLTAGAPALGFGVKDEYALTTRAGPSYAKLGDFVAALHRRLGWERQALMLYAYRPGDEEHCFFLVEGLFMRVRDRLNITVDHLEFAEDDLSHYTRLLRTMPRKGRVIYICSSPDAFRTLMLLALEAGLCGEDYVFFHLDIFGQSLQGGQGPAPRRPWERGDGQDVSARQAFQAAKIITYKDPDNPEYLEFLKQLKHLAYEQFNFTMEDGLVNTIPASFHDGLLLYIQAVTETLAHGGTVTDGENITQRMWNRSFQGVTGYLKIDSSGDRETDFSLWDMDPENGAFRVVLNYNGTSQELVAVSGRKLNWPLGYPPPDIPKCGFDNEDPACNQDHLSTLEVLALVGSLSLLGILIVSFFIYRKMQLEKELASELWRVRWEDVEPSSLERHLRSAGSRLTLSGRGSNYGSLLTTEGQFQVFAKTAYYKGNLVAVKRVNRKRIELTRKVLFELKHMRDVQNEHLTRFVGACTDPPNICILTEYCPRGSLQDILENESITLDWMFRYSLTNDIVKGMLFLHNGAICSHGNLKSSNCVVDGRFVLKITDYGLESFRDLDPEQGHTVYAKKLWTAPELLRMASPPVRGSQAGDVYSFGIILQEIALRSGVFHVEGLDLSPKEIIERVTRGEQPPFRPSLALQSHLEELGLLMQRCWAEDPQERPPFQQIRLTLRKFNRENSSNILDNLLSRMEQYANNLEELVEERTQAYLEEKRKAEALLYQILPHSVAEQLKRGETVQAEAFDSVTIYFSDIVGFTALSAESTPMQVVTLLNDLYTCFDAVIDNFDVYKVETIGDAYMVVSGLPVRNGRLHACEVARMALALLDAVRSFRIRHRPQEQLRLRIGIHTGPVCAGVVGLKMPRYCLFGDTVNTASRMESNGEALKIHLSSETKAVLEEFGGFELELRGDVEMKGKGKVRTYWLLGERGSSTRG
T1 sequence (P35557 whole entry, looked up): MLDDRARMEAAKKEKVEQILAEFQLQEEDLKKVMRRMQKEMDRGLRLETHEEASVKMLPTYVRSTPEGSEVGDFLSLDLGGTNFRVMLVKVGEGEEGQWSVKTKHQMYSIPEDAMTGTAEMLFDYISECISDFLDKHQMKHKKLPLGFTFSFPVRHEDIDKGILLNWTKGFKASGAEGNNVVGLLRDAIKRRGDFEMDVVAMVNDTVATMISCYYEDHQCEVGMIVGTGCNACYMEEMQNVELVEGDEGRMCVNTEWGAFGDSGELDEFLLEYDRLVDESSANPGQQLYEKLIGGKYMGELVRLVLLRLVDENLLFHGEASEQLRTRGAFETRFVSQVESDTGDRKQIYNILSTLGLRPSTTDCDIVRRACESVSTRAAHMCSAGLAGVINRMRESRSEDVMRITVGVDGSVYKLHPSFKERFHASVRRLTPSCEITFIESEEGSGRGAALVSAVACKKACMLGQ
T1 sequence (Q14397 whole entry, looked up): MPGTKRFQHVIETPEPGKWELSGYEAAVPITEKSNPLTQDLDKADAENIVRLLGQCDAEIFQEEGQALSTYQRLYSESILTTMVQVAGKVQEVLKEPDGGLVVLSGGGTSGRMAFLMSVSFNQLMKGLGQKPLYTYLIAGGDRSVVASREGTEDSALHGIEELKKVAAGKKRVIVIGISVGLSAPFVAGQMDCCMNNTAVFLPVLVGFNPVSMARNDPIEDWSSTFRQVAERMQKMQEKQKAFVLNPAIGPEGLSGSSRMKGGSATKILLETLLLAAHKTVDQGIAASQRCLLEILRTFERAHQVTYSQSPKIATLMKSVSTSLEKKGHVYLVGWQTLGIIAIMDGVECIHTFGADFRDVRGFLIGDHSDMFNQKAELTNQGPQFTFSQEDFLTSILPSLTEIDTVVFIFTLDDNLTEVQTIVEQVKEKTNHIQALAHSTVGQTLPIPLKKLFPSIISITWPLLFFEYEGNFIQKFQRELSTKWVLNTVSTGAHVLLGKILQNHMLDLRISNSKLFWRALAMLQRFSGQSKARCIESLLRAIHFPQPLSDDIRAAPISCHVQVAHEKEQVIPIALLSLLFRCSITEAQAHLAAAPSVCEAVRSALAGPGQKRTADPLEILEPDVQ

In the case of `C[N+](C)(C)CC=O`, the Potency result in test [1], in [2], in [3], in [4], in test [5] and in test [6] was “inactive” each time. Besides, the Potency result in [7] is “inactive”.

Regarding `CC#CCOC(=O)c1c(C)nc2sc3c(c2c1N)CCC(O)C3` (stereo not drawn), the Potency result in [1], in test [2], in [4], in test [5], in [6] and in test [9] was “inactive” throughout. The Potency result in [7] was “inactive”. For the same compound, the max response in test [8] was -7.3%.

On to `S=C(S)N1CCCC1`, for which the Potency result in [1], in [2], in test [3], in test [4] and in test [5] was “inactive” in each case. Further, the values for the Potency in [6] and in test [9] were 7.36 µM (active) and 9.53 µM (active), respectively.

Regarding `CC(C)(C)c1ccc(/C=C/C(=O)Nc2ccc3c(c2)OCCO3)cc1`, the Potency result in test [1], in test [2], in [3], in test [4] and in [5] was “inactive” in each case. In addition, in test [8], the max response is 13.4%. Also, the Potency was 16.5 µM (active) in test [6] and 23.9 µM (active) in [9].

Consider `N[C@@H](CCC(=O)N[C@H](CSN=O)C(=O)NCC(=O)O)C(=O)O`, for which the Potency result in [1], in [2], in test [3], in test [4], in test [5] and in [6] was “inactive” throughout. In addition, the Potency result in [9] was “inactive”.

As to `NC(=O)CNCCC(c1ccccc1)c1ccccc1`, the Potency result in test [1], in test [2], in test [3], in [4], in test [5] and in test [6] was “inactive” each time. In addition, the Potency entry in test [9] is “inactive”.

Take `N[C@@H](CCCC(=O)O)C(=O)O`: the Potency entry in [1], in test [2], in [3], in [4], in [5] and in [6] was “inactive” in each case. Also, the Potency entry in test [9] is “inactive”. Moreover, the max response in test [8] was 28.3%.

As to `Oc1cc(O)c2c(c1)O[C@H](c1ccc(O)c(O)c1)[C@@H](O)C2`, the Potency result in [1], in [2], in test [4], in test [5], in test [6] and in test [9] was “inactive” throughout. In addition, the max response in test [8] is -4.64%.

`CN(C)CCC(c1ccc(Br)cc1)c1ccccn1` (stereo not drawn): the Potency entry in test [1], in [2], in [3], in test [4], in test [5] and in test [6] was “inactive” each time. The Potency result in [9] is “inactive”. Also, the max response in test [8] was 11.9%.

`CCCC[C@@]1(C2CCCC2)Cc2cc(OCC(=O)O)c(Cl)c(Cl)c2C1=O`: the Potency entry in test [1], in test [2], in test [4], in [5], in test [6] and in test [9] was “inactive” in each case. Also, the max response in test [8] is 8.17%.

Consider `CCC1(O)CC2CN(CCc3c([nH]c4ccccc34)[C@@](C(=O)OC)(c3cc4c(cc3OC)N(C=O)C3[C@]45CCN4CC=C[C@@](CC)([C@@H](OC(C)=O)[C@]3(O)C(=O)OC)[C@H]45)C2)C1` (stereo partly drawn), for which the Potency entry in test [1], in test [2], in test [3], in [4], in test [5] and in test [6] was “inactive” in each case. Besides, in test [9], the Potency result is “inactive”.

On to `CC(=O)NNC(=O)N1Cc2ccccc2Oc2ccc(Cl)cc21`, for which the Potency result in test [1], in test [2], in test [3], in test [4], in test [5] and in test [6] was “inactive” in each case. In test [9], the Potency result is “inactive”. Besides, the max response in test [8] is 7.75%.

Take `COc1cc(CNC(=O)CCCCCCC(C)C)ccc1O`: the Potency result in test [1], in test [2], in test [3], in test [4], in test [5] and in test [6] was “inactive” each time. Moreover, the Potency result in [7] was “inactive”.

Consider `Oc1ccc(/C=C/c2ccc(/C=C/c3ccc(O)cc3)c(Br)c2)cc1`, for which the Potency result in test [1], in test [2], in test [3], in [4], in test [5] and in [6] was “inactive” throughout. In test [7], the Potency result was “inactive”.

These data come from PubChem BioAssay (NCATS).
